Laboratory results from PubChem BioAssay.
Measured potencies and affinities stand elsewhere. Records with an inconclusive call do not appear. Activity calls are given as the source filed them. Unless noted, how the calls were made is not given here.

Assays:
[1] = RMG-1 ovarian cancer cell viability loss – cherry-pick, dose response (AID 687029;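 active means signal drop whose fitted half-maximal concentration is at most twice the top valid dose, in every test run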;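 further: cells exposed to compound for 96 hours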)
[2] = IOSE-T80 viability loss, PAX8-independent line – cell-based, cherry-pick, selectivity assay for PAX8 inhibitor project, dose response (AID 687032;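 active means fitted half-maximal concentration for viability loss no higher than twice the top valid dose, in every repeat run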;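 further: cells exposed to compound for 96 h before reading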)
[3] = CMV-driven luciferase expression suppression in HEK293 – cell-based, luminescence, dry powder, counter-screen for Pax8 inhibitor project, dose response (AID 743020;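 active means signal-lowering compounds whose fitted half-maximal concentration is at or below twice the top tested dose in every run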;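 further: HEK293 cells stably expressing the CMV luciferase reporter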)
[4] = general cell-killing toxicity readout – plate reader, dry powder samples, cytotoxicity control for PAX8 inhibitor project, dose response (AID 743021)
[5] = toxicity toward immortalized ovarian surface epithelium – cell-based, plate reader, dry powder samples, cytotoxicity control for PAX8 inhibitor project, dose response (AID 743045);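 further: more negative values mean more cell killing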
[6] = A2780 cell killing – plate reader, dry powder samples, cytotoxicity control, dose response (AID 743046)
[7] = OVCAR8 cell viability loss – plate reader, dry powder samples, PAX8 project, dose response (AID 743197)

Measured: outcome

C[C@H]1CCCCO[C@@H](CN(C)Cc2ccc(C(F)(F)F)cc2)[C@@H](C)CN([C@@H](C)CO)C(=O)c2cc(NS(=O)(=O)c3ccccc3)ccc2O1
not listed: [7]
inactive: all other assays above

C[C@H]1CCCCO[C@H](CN(C)Cc2ccc(C(F)(F)F)cc2)[C@@H](C)CN([C@@H](C)CO)C(=O)c2cc(NC(=O)Cc3ccccc3)ccc2O1
not listed: [7]
inactive: all other assays above

CCCC#Cc1ccc([C@@H]2[C@H](CO)N3CCCCN(S(=O)(=O)Cc4ccccc4)C[C@@H]23)cc1
inactive: all assays above

Cc1cccc(S(=O)(=O)N2CCCCN3[C@H](CO)[C@H](c4ccc(C#C[C@H](C)O)cc4)[C@H]3C2)c1
not listed: [7]
inactive: all other assays above

O=C(Nc1cccc(F)c1)N1CCCCN2[C@@H](CO)[C@@H](c3ccc(-c4ccccc4F)cc3)[C@@H]2C1
inactive: all assays above

C[C@@H]1CN([C@H](C)CO)C(=O)c2cc(NC(=O)Nc3ccc(C(F)(F)F)cc3)ccc2O[C@@H](C)CCCCO[C@H]1CN(C)C(=O)c1ccccc1
not listed: [5] | [7]
inactive: all other assays above

COc1ccccc1NC(=O)N1CCCCN2[C@@H](CO)[C@@H](c3ccc(-c4cccc(C)c4)cc3)[C@@H]2C1
not listed: [5] | [7]
inactive: all other assays above

O=C(Nc1ccccc1F)N1CCCCN2[C@@H](CO)[C@@H](c3ccc(/C=C/c4ccccc4)cc3)[C@@H]2C1
inactive: all assays above

C[C@@H]1CN([C@H](C)CO)C(=O)c2cc(NS(=O)(=O)c3ccc(Cl)cc3)ccc2O[C@@H](C)CCCCO[C@H]1CN(C)Cc1ccc2c(c1)OCO2
not listed: [7]
inactive: all other assays above

COc1cccc(S(=O)(=O)Nc2ccc3c(c2)[C@@H]2C[C@@H](CC(=O)NCc4ccc(Cl)cc4)O[C@@H](CO)[C@@H]2O3)c1
inactive: all assays above

C[C@@H]1CCCCO[C@H](CN(C)Cc2ccc(Cl)c(Cl)c2)[C@@H](C)CN([C@@H](C)CO)C(=O)c2cc(NC(=O)Cc3ccccc3)ccc2O1
not listed: [7]
inactive: all other assays above

Cc1ccc(S(=O)(=O)Nc2ccc3c(c2)C(=O)N([C@H](C)CO)C[C@@H](C)[C@@H](CN(C)Cc2ccc(C(F)(F)F)cc2)OCCCC[C@@H](C)O3)cc1
not listed: [5] | [7]
inactive: all other assays above

C[C@@H]1CN([C@@H](C)CO)C(=O)Cc2cc(NS(=O)(=O)c3ccc(F)cc3)ccc2O[C@H]1CN(C)Cc1ccc(C(F)(F)F)cc1
not listed: [7]
inactive: all other assays above

O=C1CN(S(=O)(=O)Cc2ccccc2)C[C@@H]2[C@H](c3ccc(C#Cc4ccc(F)cc4)cc3)[C@H](CO)N12
not listed: [6]
inactive: all other assays above

Cc1ccc(S(=O)(=O)N(C)C[C@H]2Oc3cc(C#Cc4ccncc4)ccc3S(=O)(=O)N([C@@H](C)CO)C[C@H]2C)cc1
not listed: [5] | [7]
inactive: all other assays above

C[C@H]1CCCCO[C@H](CN(C)C(=O)Nc2ccc(C(F)(F)F)cc2)[C@@H](C)CN([C@@H](C)CO)C(=O)c2cc(NC(=O)CCC(F)(F)F)ccc2O1
inactive: all assays above

O=C(Nc1cccc(F)c1)N1CCCCN2[C@@H](CO)[C@@H](c3ccc(C#Cc4ccccc4)cc3)[C@@H]2C1
not listed: [7]
inactive: all other assays above

O=C(C[C@@H]1C[C@H]2c3cc(NS(=O)(=O)c4ccc(F)cc4)ccc3O[C@H]2[C@H](CO)O1)NCc1ccc(Cl)cc1
not listed: [5] | [7]
inactive: all other assays above

C[C@@H]1CCCCO[C@@H](CN(C)Cc2ccc3c(c2)OCO3)[C@@H](C)CN([C@@H](C)CO)C(=O)c2cc(NC(=O)Nc3ccc(C(F)(F)F)cc3)ccc2O1
not listed: [7]
inactive: all other assays above

C[C@@H]1CCCCO[C@@H](CN(C)Cc2ccc(C(F)(F)F)cc2)[C@H](C)CN([C@@H](C)CO)C(=O)c2cc(NC(=O)Cc3ccccc3)ccc2O1
not listed: [7]
inactive: all other assays above

CCCC#Cc1ccc([C@H]2[C@@H](CO)N3CCCCN(S(=O)(=O)Cc4ccccc4)C[C@H]23)cc1
not listed: [7]
inactive: all other assays above

CCc1ccc(/C=C2\SC(=S)N(CCCC(=O)N(CCO)c3ccccc3)C2=O)cc1
not listed: [7]
inactive: all other assays above

C[C@@H]1CCCCO[C@@H](CN(C)Cc2ccc(C(F)(F)F)cc2)[C@H](C)CN([C@@H](C)CO)C(=O)c2cc(NC(=O)NC3CCCCC3)ccc2O1
not listed: [7]
inactive: all other assays above

COc1ccccc1S(=O)(=O)N(C)C[C@H]1Oc2cc(C#CCC3CCCC3)ccc2S(=O)(=O)N([C@@H](C)CO)C[C@@H]1C
not listed: [6]
inactive: all other assays above

O=C(C[C@H]1C[C@@H]2c3cc(NC(=O)Nc4ccc(C(F)(F)F)cc4)ccc3O[C@@H]2[C@@H](CO)O1)NCc1ccc(Cl)cc1
inactive: all assays above
